# A selection: hits, their analogues and other compounds. The true share with any hit is near 2.8%.
# Pol kappa inh – blocks human DNA polymerase kappa activity; Q9UBT6; purified Pol kappa, fluorescent DNA synthesis assay, 10 min; Potency, µM (top dose mostly 107 µM), for the others: at the highest dose activity, negative = inhibition, usual class: inhibitors; hit rate 0.53% among 400,000; further: potency means the concentration at half of the fitted maximal effect; on the % scale 0 is the no-effect control and ±100 the full control effect
#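 10 nM Pol kappa preincubated 15 min at room temperature with compounds, then reaction started with substrate at 50 nM final. Fluorescence read kinetically at 0 and 10 min; buffer-only wells served as negative control.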
# Pol beta inh – DNA polymerase beta (human) inhibition; Pol beta primer extension/strand displacement, fluorescence kinetic; Potency, µM (titrated, usually from 114 µM), for inactives: at the top dose activity change, negative = inhibition, usual class: inhibitors; hit rate 1.3% among 340,000; P06746; further: potency means the concentration at half of the fitted maximal effect; on the % scale 0 is the no-effect control and ±100 the full control effect
#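 Enzyme-only controls used 10 nM Pol beta; buffer lacking enzyme served as negative control. Compound preincubated 15 min, then 50 nM substrate added; 0 and 10 min reads at room temperature.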
# Pol eta inh – DNA polymerase eta (human) inhibition. AID 588591. hit rate 1.2% among 390,000. Q9Y253. Potency, µM (highest dose often 114 µM), for inactives: top-dose activity change, negative = inhibition, usual class: inhibitors. recombinant Pol eta, fluorescent DNA replication assay; further: potency means the concentration at half of the fitted maximal effect; on the % scale 0 is the no-effect control and ±100 the full control effect
#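 Fluorescent replication assay: 50 nM final substrate added after a 15 min room-temperature compound preincubation with 10 nM enzyme. Signal taken at 0 min and again at 10 min.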
# Pol iota inh – inhibitors of human DNA polymerase iota | Potency, µM (highest dose often 115 µM), inactives show at the highest dose activity, negative = inhibition, hits mostly inhibitors | Pol iota fluorescent replication assay, 10 min | hit rate 1% among 390,000 | Q9UNA4; further: potency means the concentration at half of the fitted maximal effect
#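 Pol iota at 10 nM preincubated 15 min with compounds at room temperature; reaction started with fluorescent substrate, 50 nM final. Fluorescence read kinetically at 0 and 10 min; buffer-only wells as negative control.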
# WRN inhibitor – inhibitors of human WRN helicase | Q14191 | WRN helicase unwinding, fluorescent forked duplex, kinetic | Potency, µM (doses to about 114 µM), for the others: at the top dose activity change, negative = inhibition, actives largely listed as inhibitors | hit rate 0.46% among 360,000 | AID 651768; further: potency means the concentration at half of the fitted maximal effect; on the % scale 0 is the no-effect control and ±100 the full control effect; nearly all actives have a fitted effect of over 55% in size
# Target sequence (Q14191 whole entry, looked up): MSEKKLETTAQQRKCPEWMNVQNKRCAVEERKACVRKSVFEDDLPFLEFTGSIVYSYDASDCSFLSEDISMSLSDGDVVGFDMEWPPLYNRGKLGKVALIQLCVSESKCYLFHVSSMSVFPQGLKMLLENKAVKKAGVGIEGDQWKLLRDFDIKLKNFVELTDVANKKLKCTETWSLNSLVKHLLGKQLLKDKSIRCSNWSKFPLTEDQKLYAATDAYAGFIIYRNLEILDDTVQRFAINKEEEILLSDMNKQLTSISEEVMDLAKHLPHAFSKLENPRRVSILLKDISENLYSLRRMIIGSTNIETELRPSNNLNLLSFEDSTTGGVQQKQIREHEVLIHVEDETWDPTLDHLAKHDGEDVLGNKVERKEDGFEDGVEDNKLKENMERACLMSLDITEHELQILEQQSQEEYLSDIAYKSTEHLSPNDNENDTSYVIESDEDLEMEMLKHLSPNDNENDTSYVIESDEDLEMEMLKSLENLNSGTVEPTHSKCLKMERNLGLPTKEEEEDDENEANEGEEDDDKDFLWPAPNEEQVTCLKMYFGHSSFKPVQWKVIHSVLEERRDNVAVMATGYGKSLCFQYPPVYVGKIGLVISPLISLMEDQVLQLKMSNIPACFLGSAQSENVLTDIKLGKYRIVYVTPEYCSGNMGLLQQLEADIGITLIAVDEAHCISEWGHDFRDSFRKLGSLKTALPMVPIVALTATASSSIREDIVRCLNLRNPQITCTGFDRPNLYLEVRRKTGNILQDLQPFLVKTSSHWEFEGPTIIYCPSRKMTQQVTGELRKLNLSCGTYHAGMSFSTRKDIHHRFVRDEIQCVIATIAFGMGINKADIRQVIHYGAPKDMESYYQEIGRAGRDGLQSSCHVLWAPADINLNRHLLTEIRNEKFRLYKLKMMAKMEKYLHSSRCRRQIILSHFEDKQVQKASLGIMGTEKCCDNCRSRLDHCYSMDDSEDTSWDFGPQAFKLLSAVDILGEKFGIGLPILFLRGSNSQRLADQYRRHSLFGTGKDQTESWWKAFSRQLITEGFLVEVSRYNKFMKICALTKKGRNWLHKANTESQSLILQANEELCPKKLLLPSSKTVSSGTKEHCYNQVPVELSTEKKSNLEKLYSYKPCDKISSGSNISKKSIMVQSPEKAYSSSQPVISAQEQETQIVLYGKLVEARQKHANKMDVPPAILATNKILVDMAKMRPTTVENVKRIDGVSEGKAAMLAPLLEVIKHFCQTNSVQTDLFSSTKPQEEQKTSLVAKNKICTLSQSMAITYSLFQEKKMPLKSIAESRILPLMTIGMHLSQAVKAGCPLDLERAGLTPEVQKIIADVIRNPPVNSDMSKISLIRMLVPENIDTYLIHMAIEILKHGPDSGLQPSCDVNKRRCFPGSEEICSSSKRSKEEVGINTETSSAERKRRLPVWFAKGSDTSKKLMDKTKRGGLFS
#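 Kinetic fluorescence helicase assay: unwinding of a quenched forked DNA duplex (100 nM final) with 2 mM ATP final raises red fluorescence (525/598 nm). Compounds sat 15 min at room temperature with 20 nM WRN beforehand.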
# PI5P4Ka inh – PI5P4K alpha (human) kinase inhibition | P48426 | PI5P4Kalpha enzyme, ADP-Glo luminescence, 60 min; stronger effect = lower value | max response, % | hit rate 1.2% among 330,000 | AID 652105; active means max response of -50% or lower; inconclusive means between -30% and -50%; inactive means -30% or higher; further: value at the top dose of about 77 µM; on the % scale 0 is the no-effect control and ±100 the full control effect
#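 Controls without substrate or without enzyme flank wells where PI5P4Kalpha converts substrate using 5 microM ATP (final). Incubation lasts 60 minutes at room temperature; ADP formed is read by ADP-Glo luminescence.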
# Active calls of the source: *; ? = inconclusive; nt = no result given; [ ] = remark or other dose. Unless noted, the call rests on the fitted dose curve; in most records, active means well fitted curve in the direction sought with a large enough effect; inconclusive means small, poorly fitted or top-dose-only effect, or another doubt; inactive means no such curve, though single readings can be large; an effect the other way counts as inactive or inconclusive.
SMILES,Pol kappa inh,Pol beta inh,Pol eta inh,Pol iota inh,WRN inhibitor,PI5P4Ka inh
Cc1nn(Cc2ccc(Cl)cc2)c(C)c1NC(=O)CCCn1nc([N+](=O)[O-])c(Cl)c1C,-17%,89µM*,0%,11%,-1%,6
Nc1cccc2c1C(=O)N(C(=O)/C=C/c1cccc(F)c1)C2=O,-11%,14%,?,?,-22%[11.6 µM],0
COc1ccc(C2C(C#N)=C(N)SC(N)=C2C#N)cc1OC,-23%,-4%,-12%,25%,-30%,-60*
CC(=O)c1ccc(OC(=O)c2nc(-c3ccccc3)oc2C)cc1,-15%,50µM*,?,?,-23%,?
CCCCN(C(=O)CSc1nnc(Nc2ccc(C)c(C)c2)s1)c1c(N)n(Cc2ccccc2)c(=O)[nH]c1=O,-13%,-23%,-25%,-18%,-19%,-69*
CCOc1ccc(NC(=O)COc2ccc(-n3cnnn3)cc2)cc1,-10%,nt,1%,3%,-4%,0
O=c1[nH]c(CN2CCc3ccccc32)nc2scc(-c3cccs3)c12,-19%,40µM*,-4%,-8%,-17%,-11
COc1ccc(OC)c(S(=O)(=O)n2cnc3ccccc32)c1,3%,27%,-1%,8%,1%,0
Oc1ccc(-c2csc(Nc3ncccn3)n2)c(O)c1,-4%,36%,-14%,1%,-5%,-24
O=C(CCc1nc2ccccc2c(=O)[nH]1)Nc1nc(-c2cccs2)cs1,2%,nt,-15%,33%,-4%,-5
O=C(O)c1ccc(N=Cc2c(O)ccc3ccccc23)cc1,-13%,57%,-16%,13µM*,-2%[11.6 µM],5
CCO/C(C)=C1/SC(=S)NC1=O,-23%,-24%,-3%,114%,?,-63*
CN1C(=O)NC2(O)C(=O)c3ccccc3C12O (stereo not drawn),-2%,-15%,0%,?,?,-51*
CC(C)CC(NC(=O)OC(C)(C)C)c1cn([C@@H](Cc2ccc(O)cc2)C(=O)N2CCN(C(=O)OC(C)(C)C)CC2)nn1 (stereo partly drawn),-7%,35µM*,-22%,15%,-6%,0
CCOC(=O)c1nn2c(C(F)(F)F)cc(-c3ccc(C)cc3)nc2c1Cl,-5%,13%,1%,4%,nt,nt
N#C/C(=C/c1ccc(-c2ccccc2[N+](=O)[O-])o1)C(N)=O,-13%,?,3%,54%,-4%,0
CCCCCCCCCC[n+]1ccc(/C=C/c2ccc(N(C)C)cc2)c2ccccc21,40µM*,nt,nt,50µM*,nt,nt
COc1ccc(-c2cc(=O)oc3c4c(ccc23)OCN(Cc2ccccc2)C4)cc1,12%,41%,5%,-3%,nt,nt
Cc1cccc(N2C(=O)C=CC2=O)c1,-24%,nt,-3%,28%,45µM*,-11
NC(=O)c1ccsc1NC(=O)c1ccc(N2CCCC2=O)cc1,?,32µM*,25µM*,?,-2%[11.6 µM],-11
Cc1ccc(C)n1-c1nnc(N2CCCC(C(=O)Nc3ccc(C(C)C)cc3)C2)s1 (stereo not drawn),-5%,2%,-15%,13%,nt,nt
COCCCNC(=O)c1cn(C)c(=O)c2c1c1ccccc1n2C,-7%,0%,0%,51%,-2%,-1
Cn1c(SCC(=O)c2ccc3c(c2)Cc2ccccc2-3)nnc1-c1cccc(N)c1,-4%,0.16µM*,?,17%,0%,?
O=C1C(Cl)=C(N2CCN(c3ccccc3[N+](=O)[O-])CC2)C(=O)c2ccccc21,-6%,28%,?,7.9µM*,-27%,-1
Cn1c(NCc2ccccc2)nc2cc(-c3ccccc3)sc2c1=O,nt,nt,nt,nt,0%,1
SMILES,Pol kappa inh,Pol beta inh,Pol eta inh,Pol iota inh,WRN inhibitor,PI5P4Ka inh
COc1ccc(OC)c(NC(=O)Cn2c(=O)n(-c3cccc(C)c3)c(=O)c3c2c2cc(C)ccc2n3C)c1,2%,19%,-12%,11%,nt,nt
O=C(CSCCO)Nc1cccc(C(F)(F)F)c1,-2%,-23%,-18%,-12%[58.9 µM],7%,nt
CN1CCN(c2ncnc3ccc(-c4ccccc4C(F)(F)F)cc23)CC1,-1%[60.1 µM],nt,nt,nt,nt,nt
CC1=Nc2ccccc2/C1=C/c1c(N)n2c(S(=O)(=O)CC(C)C)nsc2nc1=O,-31%,?,40µM*,19%,?,-65*
c1ccn2cc(-c3ccc4c(c3)OCO4)cc2c1,-36%,40µM*,-14%,45µM*,-6%,-14
CCCCCCSc1nc(O)c(C2OC(=O)c3c2ccc(OC)c3OC)c(=O)n1-c1ccccc1 (stereo not drawn),-27%,-20%,18µM*,?,-29%[57.1 µM],-23
CCn1c(CNC(=O)c2ccccc2F)nnc1SCC(=O)NC1CCCCC1,3%,0%,7%,-18%,2%,-5
CC(=O)NC1=NC(=O)/C(=C/c2cc(C)n(-c3ccc(NC(C)=O)cc3)c2C)S1,-18%,10%,-3%,-8%,-22%,3
N#Cc1cc([N+](=O)[O-])cnc1NCC(O)CO (stereo not drawn),-10%,69%,-5%,?,1%,-3
COc1cccc2cc(C(=O)N3CC(C)OC(C)C3)c(=O)oc12 (stereo not drawn),-11%,0%,4%,11%,2%,-4
Cc1ccc(N2CCN(S(=O)(=O)c3ccc4c(c3)NC(=O)C(C)C(=O)N4)CC2C)cc1 (stereo not drawn),-3%,?,5%,?,-4%,-13
Cc1cccc(N(CC(=O)N/N=C/c2ccc(C(=O)O)cc2)S(=O)(=O)c2ccccc2)c1C,-10%,nt,-13%,3%,-4%,-10
O=C(OCc1nnc(-c2ccccc2)o1)c1ccc([N+](=O)[O-])o1,-8%,nt,1%,?,-10%,2
CCn1c(CSc2nnc(-c3cccnc3)n2-c2ccccc2C)nc2cc(C(=O)O)ccc21,nt,3.5µM*,nt,nt,nt,nt
COCC(C)N1C(=O)Cc2c1nc(N)c1c(N)nc(N3CCN(c4ccccc4F)CC3)c(C#N)c21 (stereo not drawn),-16%,19%,-21%,18µM*,-5%,-10
CCOc1ccc(OCCC(=O)NNC(=O)c2nn(C)c(=O)c3ccccc23)cc1,-32%,35µM*,?,?,3%[11.6 µM],-22
O=C1OC(C(=O)Nc2cc(C(F)(F)F)ccc2Cl)Cc2ccccc21 (stereo not drawn),-12%,51%,-10%,24%,nt,nt
CSc1ccc(NC(=O)CSc2nc3[nH]c(=O)cc(O)c3s2)cc1,56µM*,nt,40µM*,?,?,-88*
OCC[N+]1(CCc2ccccc2)CCOCC1,5%,nt,nt,1%,nt,nt
CN(Cc1ccco1)C(=O)c1ccc(CNS(=O)(=O)c2ccc3c(c2)C(C)(C)C(=O)N3C)cc1,-5%,109%,-8%,?,-3%,2
CC1=CC(C)(C)NC(=S)N1c1cccc2cc(S(=O)(=O)O)ccc12,-18%,50µM*,13µM*,?,-22%,-28
Cn1c(=O)n(Cc2ccccc2Cl)c(=O)c2c1[nH]c(=S)n2C,-11%,2%,-7%,32%,?,-56*
